Reference: PubChem BioAssay (NCI)
This is part of a sample that, as a whole, favours compounds with a hit. Of some 83,000 tested, about 20% had one in any assay.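 Interpretation: 100, growth as untreated; towards 0, rising growth inhibition; 0, no net growth; 0 to -100, cell death. Compounds scoring below 10 were considered active.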 Unmarked numbers belong to inactive results. Activity calls are given as the source filed them.

Columns and labels:
Test in all cases: NCI-60 one-dose screen, 48 h (100 = growth as untreated, 0 = no growth, -100 = all killed)
Conditions in all cases: 10 µM unless noted
[1] = tested on: SK-MEL-2 melanoma
[2] = tested on: EKVX NSCLC
[3] = tested on: SN12C renal
[4] = tested on: UO-31 renal
[5] = tested on: TK-10 renal
[6] = tested on: ACHN renal
[7] = tested on: A498 renal
[8] = tested on: CCRF-CEM leukemia
[9] = tested on: MOLT-4 leukemia
[10] = tested on: SR leukemia

| SMILES | growth [1] | growth [2] | growth [3] | growth [4] | growth [5] | growth [6] | growth [7] | growth [8] | growth [9] | growth [10] |
| --- | --- | --- | --- | --- | --- | --- | --- | --- | --- | --- |
| Cc1nc2sc(C(=O)Nc3cccc4ccccc34)c(N)c2cc1C(C)O (stereo not given) | 36.5% | 36.7% | 36% | 48.6% | 75.2% | 42.8% | 24.2% | 9.13% (active) | 13.3% | 12.3% |
| COC(=O)c1nc(-c2ccccc2)oc1S(=O)(=O)n1nc(-c2ccccc2)cc1N | 85.9% | 95.9% | 73.3% | 65.6% | 114% | 19.2% | 108% | 27.2% | 17.6% | 1.74% (active) |
| CCOC(=O)C1CCN(S(=O)(=O)/N=C2/NC(=O)NC2=C(Cl)Cl)CC1 | -23.4% (active) | 67.4% | -35.1% (active) | 8.22% (active) | 33.1% | 14.2% | 23.9% | -53.4% (active) | -20.8% (active) | -11.4% (active) |
| O=[N+]([O-])c1cccc(CN(Cc2cccc([N+](=O)[O-])c2O)c2ccccc2)c1O | 84.7% | 77.3% | 80.6% | 39.6% | 89.7% | 74.6% | 65.5% | 67.8% | 64.6% | 55.8% |
| C=C1C(=O)O[C@H]2[C@H]1CC/C(COC(=O)c1cccnc1N)=C\CC[C@@]1(C)O[C@@H]21 | 39.1% | 34.1% | 10.4% | 13.3% | -6.51% (active) | -3.75% (active) | 33.8% | -3.91% (active) | 8.57% (active) | 2.93% (active) |
| COc1ccc(C(=O)c2cc(OC)c(OC)c(OC)c2)cc1OC(=O)C(Cl)(Cl)Cl | 29.8% | 61.3% | 30.9% | 39.1% | 65.6% | 31.8% | 46.5% | 8.37% (active) | 11.8% | 6.59% (active) |
| COc1ccccc1N1CCN(CCCOc2ccc(C(=O)/C=C3/C(=O)Nc4ccccc43)cc2)CC1 | 72.2% | 53.5% | 69.7% | 44.5% | 87.1% | 74.2% | 88.6% | 15.6% | 18.6% | 19.8% |
| C=C(C)[C@@H]1CC[C@]2(C(=O)N3CCN(C)CC3)CC[C@]3(C)[C@H](CC[C@@H]4[C@@]5(C)C/C(=C/c6ccco6)C(=O)C(C)(C)[C@@H]5CC[C@]43C)[C@@H]12 | 83.7% | 68.2% | 64.9% | 60.5% | 98.8% | 74.7% | 97.5% | 50.1% | 28.6% | -21.9% (active) |
| CC(=O)c1cc2c(N)c(C(=O)Nc3ccccn3)sc2nc1C | 53.6% | 74.7% | 92.7% | 86.7% | 90.8% | 98.9% | 30.3% | 102% | 98.2% | 69.2% |
| Cc1ccc(C(=O)/C(=C/c2ccc([N+](=O)[O-])cc2)S(=O)Cc2ccccc2)cc1 (stereo not given) | 57.9% | 30.3% | -41.1% (active) | -83.7% (active) | 6.85% (active) | -52.8% (active) | 41% | 6.67% (active) | 1.79% (active) | 0.101% (active) |
| O=C(Nc1ccc2ncnc(Nc3cccc(C(F)(F)F)c3)c2c1)c1cccs1 | 90.7% | 32.5% | 68.5% | 51.1% | 47.4% | 47.4% | 18.9% | 37.2% | 17.6% | 33.8% |
| CCCCc1n(Cc2ccc3ccccc3n2)cc[n+]1Cc1ccc2ccccc2c1 | -35.7% (active) | 41.7% | 1.13% (active) | 69.2% | -5.08% (active) | 61.2% | 7.02% (active) | 6.45% (active) | 4.42% (active) | -27.1% (active) |
| Cc1[nH]c2ncnc(Oc3ccc(NC(=O)Nc4ccc(Cl)c(C(F)(F)F)c4)cc3)c2c1C | 61.2% | 43% | 69% | 70.1% | 81.1% | 39.9% | 76% | 24.1% | 27.4% | 9.11% (active) |
| COc1cc2c(Nc3ccc(NC(=O)Nc4ccc(Cl)c(C(F)(F)F)c4)c(Cl)c3)ncnc2cc1OCCCN1CCN(C)CC1 | -37.9% (active) | 52.5% | 18.6% | 54.9% | 20.5% | 35% | 39.7% | -15.4% (active) | -43.7% (active) | -40.5% (active) |
| N#CC1(C#N)C2=C(CCCC2)NC(c2c(F)cccc2Cl)C1(C#N)C#N (stereo not given) | 37.6% | 71.1% | 72.1% | 70% | 99.8% | 84% | 51.3% | 36.1% | 43.5% | 30.1% |
| CC1CCN(CCCCCOc2ccc3oc4ccccc4c(=O)c3c2)CC1 | 102% | 89% | 69.3% | 63.1% | 71.4% | 95.3% | 74.4% | 77.1% | 53.2% | 47.5% |
| COc1cc(C2=NNC(c3ccc(N(C)C)cc3)C2)cc(OC)c1OC (stereo not given) | 60.9% | 44.4% | 49.3% | 38.9% | 59.2% | 50.6% | -8.21% (active) | 17% | 37.1% | -5.74% (active) |
| COc1ccc2c(c1)Oc1nc(N)c(C#N)c(N)c1C2Sc1ccc(SC)cc1 (stereo not given) | -25.6% (active) | 32.6% | 21.7% | 5.13% (active) | -16.4% (active) | -66.3% (active) | 95.4% | -2.59% (active) | 0.548% (active) | -17.5% (active) |
| Nc1c(C(=O)Nc2ccccn2)sc2nc3c(cc12)CCCC3 | 35.1% | 55.2% | 50.1% | 61.6% | 97.5% | 69.8% | 48.3% | 36.9% | 29.8% | 9.84% (active) |
| COc1cc(NC(=O)Nc2cnc(Nc3ccc(N4CCOCC4)cc3)nc2Oc2ccc(C(F)(F)F)cc2)cc(OC)c1 | 108% | 106% | 102% | 84.7% | 116% | 105% | 110% | 89.4% | 90.5% | 79.9% |
| Cc1nnc(/N=C2\NC(=O)/C(=C/c3ccc(N(C)C)cc3)S2)s1 | 83.1% | 82.8% | 83.8% | 70.6% | 87.3% | 71.8% | 67% | 62.6% | 80.8% | 44.2% |
| CC(C)NS(=O)(=O)c1cccc(-c2ccc3c(=O)n(CCCN)c4c(c3c2)C(=O)c2ccccc2-4)c1 | 111% | 100% | 113% | 93.2% | 96.8% | 101% | 103% | 88.2% | 95.6% | 77.6% |
| COc1cccc(NC(=O)Nc2ccc(Oc3ncnc4[nH]c(C)c(C)c34)cc2)c1 | 100% | 102% | 74.5% | 86.1% | 114% | 73.6% | 106% | 76.4% | 56.9% | 10.5% |
| COc1ccc2nc3c(n2c1)C(=O)C(=O)c1ccccc1-3 | -74.7% (active) | -53.6% (active) | -88.1% (active) | -64.4% (active) | 48.4% | -51.3% (active) | 68.7% | 20.8% | 2.85% (active) | -1.54% (active) |
| COc1ccc(-c2cs/c(=N\N=C\c3ccc(O)cc3O)n2/N=C/c2ccc(O)cc2O)cc1 | -28.4% (active) | 7.59% (active) | 4.01% (active) | -65% (active) | -31.3% (active) | -34.3% (active) | -6.11% (active) | 2.63% (active) | -35.3% (active) | 6.76% (active) |
| CCOc1ccccc1C(=O)/C=C/c1cc2ccccc2[nH]c1=O | 4.96% (active) | -1.6% (active) | -20.9% (active) | -97.7% (active) | 15% | -5.01% (active) | -14.7% (active) | -0.719% (active) | 5.16% (active) | 4% (active) |
| CCSc1ccc(C2C(Br)C(=O)N2c2cc(OC)c(OC)c(OC)c2)cc1 (stereo not given) | 63.7% | 70.2% | 31.6% | 26.2% | 76.6% | 32.6% | -14.3% (active) | 12.3% | 20% | 16.3% |
